Experiment [1] concerns the target Lysosomal acid glucosylceramidase (Homo sapiens) (UniProt P04062). In words: Glucocerebrosidase-p2 (AID 348; in the data active = potency below about 10 µM; note: potency is the fitted concentration of half-maximal effect). Conditions: purified GBA, blue fluorogenic substrate, 40 min. In outline: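 Normal human glucocerebrosidase (0.2 nM) with blue fluorogenic substrate (80 uM final) in citrate/phosphate pH 5.9 with 10mM sodium taurocholate, 0.01% tween-20; 40 min RT, NaOH/glycine stop; fluorescence Ex 365/Em 440; AC50 from a titration from 0.6 nM upwards.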

The nature of experiment [2]: AP1 Signaling Pathway (AID 357; active = well fitted curve in either direction with a large enough effect, not every such curve was filed as active;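 note: ME-180 reporter cells stimulated with EGF at its EC50 level; % is set by controls: 0 for no effect and ±100 for the full control effect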). Conditions: ME-180 AP-1-bla reporter, EGF-induced, beta-lactamase ratio, 5 h; at 7.69 µM (top of the series) unless noted. In outline: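 AP-1-bla ME-180 cells, Opti-MEM + 0.5% dialyzed FBS, plated overnight 37 °C. Cpd titration + EC50 EGF, 5 h 37 °C. CCF4 2.5 h RT; ex 405, em 460/530 ratio → %activity, AC50.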
Experiment [3] addresses Cytochrome P450 1A2 (Homo sapiens) (UniProt P05177). The experiment in a line: p450-cyp1a2 (AID 410; calls by dose curve; note: potency is the fitted concentration of half-maximal effect). Conditions: recombinant CYP1A2, luciferin-ME demethylation, luminescence; series mostly up to 57 µM. In short, it runs like this:
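20nM CYP1A2, 100uM Luciferin-ME (=Km), 100mM KPO4; cpd 10 min RT; +NADPH regen, 60 min RT; stop/detect 20 min; luminescence. Normalized to furafylline 57 uM = full inhibition.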

The nature of experiment [4]: NFAT Signaling Pathway (AID 444; active = well fitted curve in either direction with a large enough effect, not every such curve was filed as active;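 note: carbachol stimulus at about its EC50 of 1 µM final; % is set by controls: 0 for no effect and ±100 for the full control effect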). Particulars: Jurkat NFAT-bla M1, carbachol, beta-lactamase ratio, 5 h; at 7.69 µM (top of the series) unless noted. In outline: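 Read-out: CCF4 FRET ratio (460 nm/530 nm) after 1 h RT dye loading, used for %activity and AC50 from titration series. Cells: Jurkat NFAT-β-lactamase/M1 line, treated with compound plus 1 uM carbachol for 5 h, 37 °C.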

Experiment [5] can be described thus: Stat Signaling Pathway (AID 446; active = well fitted curve in either direction with a large enough effect, not every such curve was filed as active;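 note: ME-180 cervical cancer cells given 40 pM IL-6 alongside compound; SIE-controlled beta-lactamase reporter measured as 460/530 nm FRET emission ratio; % is set by controls: 0 for no effect and ±100 for the full control effect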). Conditions: ME-180 (cervical carcinoma) SIE beta-lactamase reporter, IL-6 stimulated, 5 h; at 7.69 µM (top of the series) unless noted. In short, it runs like this:
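FRET read-out (405 nm excitation, 460/530 nm emission) of a beta-lactamase reporter under a STAT-inducible element in ME-180 cervical carcinoma cells. Cells with compound receive 40 pM IL-6 for 5 h. Values are normalised to AC90 stimulation and AC90 JAK-inhibitor controls.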

The target in experiment [6] is Glucocorticoid receptor (Homo sapiens) (UniProt P04150). The experiment in a line: GR-GFP Redistribution (AID 450;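 active = compounds whose dose series gives a full or clear partial fitted curve of increased nuclear translocation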; note: potency is the fitted concentration of half-maximal effect). Particulars: U2OS GR-GFP nuclear translocation, laser cytometry, 2 h.
Chain of Glucocorticoid receptor (Homo sapiens) (P04150 whole entry, looked up, the tested form may be a part): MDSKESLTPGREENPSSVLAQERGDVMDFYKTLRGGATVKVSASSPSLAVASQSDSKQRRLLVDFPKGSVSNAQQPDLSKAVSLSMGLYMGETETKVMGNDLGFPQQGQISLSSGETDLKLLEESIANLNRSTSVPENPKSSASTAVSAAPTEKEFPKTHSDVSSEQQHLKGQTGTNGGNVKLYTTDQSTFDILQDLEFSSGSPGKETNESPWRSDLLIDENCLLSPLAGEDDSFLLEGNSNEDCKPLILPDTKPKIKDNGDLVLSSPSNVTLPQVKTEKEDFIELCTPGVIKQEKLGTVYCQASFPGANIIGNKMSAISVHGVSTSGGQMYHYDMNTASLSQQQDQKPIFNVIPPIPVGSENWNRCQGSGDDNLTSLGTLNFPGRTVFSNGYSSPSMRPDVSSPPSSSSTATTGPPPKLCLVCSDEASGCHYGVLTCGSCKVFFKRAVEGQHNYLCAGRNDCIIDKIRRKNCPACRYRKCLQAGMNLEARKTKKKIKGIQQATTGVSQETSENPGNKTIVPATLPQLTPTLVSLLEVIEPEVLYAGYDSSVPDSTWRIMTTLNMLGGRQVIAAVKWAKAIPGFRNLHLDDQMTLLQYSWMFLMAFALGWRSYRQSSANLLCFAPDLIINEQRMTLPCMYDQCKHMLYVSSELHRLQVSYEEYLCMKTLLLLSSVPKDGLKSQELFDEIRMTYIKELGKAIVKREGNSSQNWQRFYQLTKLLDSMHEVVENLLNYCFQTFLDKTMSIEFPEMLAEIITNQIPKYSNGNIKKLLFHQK
The target is the same in experiment [7]. The experiment in a line: GR-EFC Redistribution (AID 451; calls by dose curve; note: potency is the fitted concentration of half-maximal effect). Conditions: CHO-K1 GR-EFC translocation, beta-gal luminescence, 2 h. In outline: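 Translocation of GR-ED fusion to nuclear EA restores b-gal, read by luminescence after 1 h room-temperature detection. Engineered CHO-K1 biosensor cells, 1,000/well, exposed 2 h at 37 C to titrations up to 46 uM final.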

Experiment [8] addresses Mitogen-activated protein kinase 10 (Mus musculus) (UniProt Q61831). The experiment in a line: JNK3 AlphaScreen Assay (AID 530; active = well fitted curve in either direction with a large enough effect, not every such curve was filed as active;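 note: kinase came from lysate of stimulated human HepG2 cells; signal reports phosphorylation of biotinylated GST-cJun 1-79 at Ser73 with 10 µM ATP; % is set by controls: 0 for no effect and ±100 for the full control effect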). Particulars: JNK3 lysate, c-Jun phosphorylation; series mostly up to 57.1 µM. In outline:
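Kinase buffer: 20 mM Tris-HCl pH 7.6, 10 mM MgCl2, 1 mM DTT, 0.1 mM Na3VO4, 0.01% Tween-20; ATP 10 uM. Substrate biotin-GST-cJun(1-79), enzyme from activated HepG2 lysates. Detection by Ser73 phospho-antibody AlphaScreen.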

The target in experiment [9] is 3',5'-cyclic-AMP phosphodiesterase 4B (Homo sapiens) (UniProt Q07343). In words: qHTS Assay for Inhibitors of PDE-IV (AID 607; active = well fitted activation curve with a large enough effect in the main read-out, with a control signal flat, not every such curve was filed as active; note: % of control where 0% means no effect). Conditions: HEK293 ACTOne CNG channel cells, membrane potential fluorescence; series mostly up to 22.9 µM. In outline: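 Cell-based read-out of cAMP via a modified cyclic nucleotide-gated channel and membrane potential dye (535/590 nm) in HEK293 cells expressing PDE4 endogenously. Compounds tested up to 22.9 uM final; 100 uM RO 20-1724 reference.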
Chain of 3',5'-cyclic-AMP phosphodiesterase 4B (Homo sapiens) (Q07343 whole entry, looked up): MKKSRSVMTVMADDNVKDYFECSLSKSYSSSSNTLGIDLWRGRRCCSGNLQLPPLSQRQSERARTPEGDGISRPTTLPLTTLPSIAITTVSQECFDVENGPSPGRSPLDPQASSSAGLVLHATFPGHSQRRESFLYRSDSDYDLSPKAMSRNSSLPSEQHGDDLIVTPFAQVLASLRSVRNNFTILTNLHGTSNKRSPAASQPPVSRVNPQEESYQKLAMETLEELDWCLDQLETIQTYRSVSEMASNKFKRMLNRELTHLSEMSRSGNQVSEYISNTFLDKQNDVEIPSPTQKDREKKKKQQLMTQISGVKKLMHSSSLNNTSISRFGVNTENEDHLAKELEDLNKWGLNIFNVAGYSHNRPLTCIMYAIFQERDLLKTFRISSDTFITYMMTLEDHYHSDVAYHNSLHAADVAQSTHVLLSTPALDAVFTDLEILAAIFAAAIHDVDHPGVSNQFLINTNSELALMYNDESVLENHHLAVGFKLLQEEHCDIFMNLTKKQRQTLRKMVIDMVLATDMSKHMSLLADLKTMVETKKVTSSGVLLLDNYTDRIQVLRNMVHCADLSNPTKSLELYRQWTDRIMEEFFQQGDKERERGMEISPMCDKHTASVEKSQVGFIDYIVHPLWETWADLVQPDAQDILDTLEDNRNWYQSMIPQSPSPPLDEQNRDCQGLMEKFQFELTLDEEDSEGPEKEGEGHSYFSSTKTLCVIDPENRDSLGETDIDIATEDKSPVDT

Experiment [10] has as its target Dual specificity protein kinase CLK4 (Homo sapiens) (UniProt Q9HAZ1). The experiment in a line: qHTS Assay for Inhibitors of CDC-like Kinase 4 (ADP-Glo Assay) (AID 1771). Note: nearly all actives have a fitted effect of over 70% in size. Note: potency is the fitted concentration of half-maximal effect. Conditions: recombinant CLK4, ADP-Glo luminescence; series mostly up to 80 µM. In short, it runs like this:
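25 nM Clk4, 100 uM RS peptide, 1 uM ATP (final); 2 mM MgCl2, 0.5 mM EGTA, 2.5 mM DTT, 0.01% Triton X-100; 1 hr RT. ADP-Glo readout: ATP depletion 45 min, conversion/luciferase 30 min, luminescence.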

Experiment [11] deals with Ubiquitin carboxyl-terminal hydrolase 1 (Homo sapiens) (UniProt O94782). The experiment in a line: Inhibitors of USP1/UAF1: Pilot qHTS (AID 504865).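 Note: rhodamine fluorescence freed from ubiquitin-rhodamine substrate followed over time; top concentration of the series differs between compounds; % is set by controls: 0 for no effect and ±100 for the full control effect; nearly all actives have a fitted effect of over 35% in size.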 Conditions: purified USP1/UAF1, Ub-rhodamine cleavage fluorescence; series mostly up to 54.9 µM. In outline: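 USP1/UAF1 complex (1nM) preincubated with compound 15 min at room temperature, then Ub-Rho substrate (150nM final) added. Fluorescence read kinetically at 480/540 nm, 6 reads every 60 seconds. Buffer: 50mM HEPES pH 7.8, 0.5mM EDTA, 0.1 mg/ml BSA, 1mM TCEP, 0.01% Tween-20.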
Chain of Ubiquitin carboxyl-terminal hydrolase 1 (Homo sapiens) (O94782 whole entry, looked up): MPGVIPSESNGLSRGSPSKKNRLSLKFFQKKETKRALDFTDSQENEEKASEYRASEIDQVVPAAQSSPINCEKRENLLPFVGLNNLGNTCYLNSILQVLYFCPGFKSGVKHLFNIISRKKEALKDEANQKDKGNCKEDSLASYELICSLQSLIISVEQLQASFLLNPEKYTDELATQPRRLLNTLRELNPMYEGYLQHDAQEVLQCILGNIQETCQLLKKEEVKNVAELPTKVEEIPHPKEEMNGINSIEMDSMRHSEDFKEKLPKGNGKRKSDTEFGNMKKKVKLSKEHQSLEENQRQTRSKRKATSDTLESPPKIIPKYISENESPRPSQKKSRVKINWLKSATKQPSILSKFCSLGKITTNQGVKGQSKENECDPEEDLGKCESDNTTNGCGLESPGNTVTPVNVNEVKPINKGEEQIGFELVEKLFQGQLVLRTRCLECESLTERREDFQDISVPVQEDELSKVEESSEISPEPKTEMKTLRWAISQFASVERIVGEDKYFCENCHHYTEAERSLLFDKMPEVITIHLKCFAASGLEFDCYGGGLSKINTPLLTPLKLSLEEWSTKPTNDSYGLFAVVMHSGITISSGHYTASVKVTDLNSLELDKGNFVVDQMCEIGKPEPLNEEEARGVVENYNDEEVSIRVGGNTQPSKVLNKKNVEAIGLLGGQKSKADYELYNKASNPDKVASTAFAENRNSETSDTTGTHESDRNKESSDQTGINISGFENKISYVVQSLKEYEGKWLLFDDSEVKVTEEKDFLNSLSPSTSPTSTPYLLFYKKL

The nature of experiment [12]: Primary qHTS for small molecule stabilizers of the endoplasmic reticulum resident proteome: Secreted ER Calcium Modulated Protein (SERCaMP) assay (AID 1508630). Note: % is set by controls: 0 for no effect and ±100 for the full control effect. Particulars: SH-SY5Y GLuc-SERCaMP (Gaussia luciferase released on ER calcium loss) secretion, thapsigargin, luminescence; series mostly up to 38.4 µM. In outline:
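The SH-SY5Y reporter protocol was run at 3 concentrations up to 38.3 uM (primary) or 11 concentrations (follow-up): 16 h compound, 100 nM thapsigargin for 4 h, then extracellular luciferase luminescence.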

For experiment [13], the target named is Cytochrome P450 3A4 (Homo sapiens) (UniProt P08684). The experiment in a line: qHTS Assay for Activators of Cytochrome P450 3A4 (AID 885). Note: nearly all actives have a fitted effect of over 65% in size. Conditions: recombinant CYP3A4, Luciferin-PPXE luminescence, 60 min; series mostly up to 57.1 µM. In outline: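 Luminescent readout of luciferin formed from 25 uM Luciferin-PPXE (KM level) by 20 nM CYP3A4 in 200 mM KPO4, with 60 min NADPH-driven reaction at room temperature after 10 min compound exposure. Ketoconazole (57 uM) defined 100% inhibition.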
Chain of Cytochrome P450 3A4 (Homo sapiens) (P08684 whole entry, looked up): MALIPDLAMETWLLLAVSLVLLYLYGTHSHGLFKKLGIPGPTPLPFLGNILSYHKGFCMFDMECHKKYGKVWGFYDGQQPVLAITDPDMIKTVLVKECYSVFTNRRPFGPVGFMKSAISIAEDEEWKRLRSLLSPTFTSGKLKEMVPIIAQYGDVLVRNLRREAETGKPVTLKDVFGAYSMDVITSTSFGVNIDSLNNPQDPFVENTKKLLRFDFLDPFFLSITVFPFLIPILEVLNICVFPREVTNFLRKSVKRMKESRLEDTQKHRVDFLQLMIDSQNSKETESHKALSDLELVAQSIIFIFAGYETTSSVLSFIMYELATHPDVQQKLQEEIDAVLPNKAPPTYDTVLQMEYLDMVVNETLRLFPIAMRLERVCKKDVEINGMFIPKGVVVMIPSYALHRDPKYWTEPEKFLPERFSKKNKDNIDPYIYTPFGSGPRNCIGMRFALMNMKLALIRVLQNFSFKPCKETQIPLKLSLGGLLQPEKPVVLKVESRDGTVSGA

The target in experiment [14] is Dual specificity protein kinase CLK4 (Homo sapiens) (UniProt Q9HAZ1). The experiment in a line: qHTS Assay for Inhibitors of CDC-like Kinase 4 (ADP-FP Assay) (AID 1795). Note: nearly all actives have a fitted effect of over 60% in size. Note: potency is the fitted concentration of half-maximal effect. Conditions: Transcreener ADP fluorescence polarization; series mostly up to 50 µM. In outline: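 Recombinant human Clk4 (6.25 nM) phosphorylated RS repeat peptide (100 uM) with 1 uM ATP in Tris pH 7.5/MgCl2/EGTA/DTT/Triton buffer for one hour. ADP was quantified by Transcreener competitive fluorescence polarization against an ADP calibration curve.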
Chain of Dual specificity protein kinase CLK4 (Homo sapiens) (Q9HAZ1 whole entry, looked up): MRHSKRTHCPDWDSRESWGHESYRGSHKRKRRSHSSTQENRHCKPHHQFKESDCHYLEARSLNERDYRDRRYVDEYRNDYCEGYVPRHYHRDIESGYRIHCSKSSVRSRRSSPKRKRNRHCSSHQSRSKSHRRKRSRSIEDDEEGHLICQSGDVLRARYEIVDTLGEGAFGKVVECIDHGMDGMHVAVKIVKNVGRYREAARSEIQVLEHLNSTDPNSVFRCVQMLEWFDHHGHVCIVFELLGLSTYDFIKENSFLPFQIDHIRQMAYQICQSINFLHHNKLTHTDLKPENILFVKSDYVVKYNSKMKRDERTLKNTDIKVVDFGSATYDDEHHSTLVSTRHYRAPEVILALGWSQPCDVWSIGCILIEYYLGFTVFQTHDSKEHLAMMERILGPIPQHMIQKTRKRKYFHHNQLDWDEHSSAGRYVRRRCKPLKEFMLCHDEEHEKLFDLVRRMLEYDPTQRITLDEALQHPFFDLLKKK

Experiment [15] addresses Cytochrome P450 3A4 (Homo sapiens) (UniProt P08684). The experiment in a line: qHTS Assay for Inhibitors and Substrates of Cytochrome P450 3A4 (AID 884). Note: potency is the fitted concentration of half-maximal effect; nearly all actives have a fitted effect of over 50% in size. Conditions: recombinant CYP3A4, Luciferin-PPXE luminescence; series mostly up to 57.1 µM. In outline: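 Luminescent readout of luciferin produced by CYP3A4 (20 nM) dealkylation of Luciferin-PPXE, 25 uM (its KM). NADPH-driven reaction ran 60 min at RT after 10 min compound preincubation; data scaled to 57 uM ketoconazole as 100% inhibition.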

For experiment [16], the target named is Cytochrome P450 2C19 (Homo sapiens) (UniProt P33261). In words: qHTS Assay for Inhibitors and Substrates of Cytochrome P450 2C19 (AID 899). Note: potency is the fitted concentration of half-maximal effect; nearly all actives have a fitted effect of over 60% in size. Conditions: recombinant CYP2C19, luciferin-H EGE luminescence; series mostly up to 57.1 µM. In outline: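 5nM enzyme + 10uM Luciferin-H EGE (=KM), 50mM KPO4; cpd pin-transferred, 10 min 37C; NADPH regen, 60 min 37C; stopped w/ luciferin detection reagent, 20 min; luminescence. Normalized to 57uM ketoconazole (AC100).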
Chain of Cytochrome P450 2C19 (Homo sapiens) (P33261 whole entry, looked up): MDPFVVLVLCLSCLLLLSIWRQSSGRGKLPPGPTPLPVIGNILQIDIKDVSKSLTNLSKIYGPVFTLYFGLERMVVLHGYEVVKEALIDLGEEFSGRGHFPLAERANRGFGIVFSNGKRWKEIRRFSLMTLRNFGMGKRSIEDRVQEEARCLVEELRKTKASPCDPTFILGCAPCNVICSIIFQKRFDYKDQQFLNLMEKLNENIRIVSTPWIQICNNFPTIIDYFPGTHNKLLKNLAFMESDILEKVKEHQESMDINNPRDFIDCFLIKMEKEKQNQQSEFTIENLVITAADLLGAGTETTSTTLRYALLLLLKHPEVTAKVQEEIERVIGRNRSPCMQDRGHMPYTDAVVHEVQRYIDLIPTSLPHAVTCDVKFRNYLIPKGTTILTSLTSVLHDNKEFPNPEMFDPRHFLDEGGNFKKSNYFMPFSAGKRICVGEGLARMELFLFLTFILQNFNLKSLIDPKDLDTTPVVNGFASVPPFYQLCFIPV

The target of experiment [17] is Cytochrome P450 2C9 (Homo sapiens) (UniProt P11712). The experiment in a line: qHTS Assay for Inhibitors and Substrates of Cytochrome P450 2C9 (AID 883). Note: potency is the fitted concentration of half-maximal effect; nearly all actives have a fitted effect of over 60% in size. Conditions: recombinant CYP2C9, luciferin-H luminescence, 60 min; series mostly up to 57.1 µM. In outline: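 Inhibition of CYP2C9 is scored as loss of luminescence, with 57uM sulphaphenazole defining 100% inhibition. Substrate Luciferin-H is used at 100uM, equal to its KM; enzyme at 10nM in 25mM KPO4, 60 min at 37C with NADPH regeneration.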

In experiment [18] the target is Cytochrome P450 2D6 (Homo sapiens) (UniProt P10635). In words: qHTS Assay for Inhibitors and Substrates of Cytochrome P450 2D6 (AID 891). Note: potency is the fitted concentration of half-maximal effect; nearly all actives have a fitted effect of over 60% in size. Particulars: recombinant CYP2D6, luciferin-ME EGE luminescence; series mostly up to 57.1 µM. In outline:
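Luminescent read-out of luciferin formed by 5 nM human CYP2D6 demethylating 30 uM Luciferin-ME EGE (Km level) over 60 min at room temperature after NADPH regeneration addition. Data normalized to full inhibition by 1.43 uM quinidine.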

A number with no mark means an inactive call. Results filed as inconclusive are left out. Active and inactive are the calls of the source. Unless noted, calls come from the whole dose curve; as a rule, active = well fitted curve in the direction sought with a large enough effect; inconclusive = small, poorly fitted or top-dose-only effect, or another doubt; inactive = no such curve, though single readings can be large; an effect the other way counts as inactive or inconclusive. Bounds are passed on as bounds.

Chain of Lysosomal acid glucosylceramidase (Homo sapiens) (P04062 whole entry, looked up): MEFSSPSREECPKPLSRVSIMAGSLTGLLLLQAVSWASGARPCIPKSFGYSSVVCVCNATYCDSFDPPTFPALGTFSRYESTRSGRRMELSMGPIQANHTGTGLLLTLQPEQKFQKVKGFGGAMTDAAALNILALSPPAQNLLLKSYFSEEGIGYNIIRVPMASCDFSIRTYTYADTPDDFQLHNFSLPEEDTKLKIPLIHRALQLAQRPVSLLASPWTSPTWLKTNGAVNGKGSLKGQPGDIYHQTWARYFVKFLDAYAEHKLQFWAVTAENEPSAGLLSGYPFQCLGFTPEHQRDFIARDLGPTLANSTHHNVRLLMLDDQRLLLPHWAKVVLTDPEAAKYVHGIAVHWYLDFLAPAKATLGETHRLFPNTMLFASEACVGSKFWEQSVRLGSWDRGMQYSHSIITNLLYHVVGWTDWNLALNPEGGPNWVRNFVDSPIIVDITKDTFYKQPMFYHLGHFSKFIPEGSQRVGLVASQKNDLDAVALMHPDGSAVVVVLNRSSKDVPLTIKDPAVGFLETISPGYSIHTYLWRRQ
Chain of Cytochrome P450 1A2 (Homo sapiens) (P05177 whole entry, looked up): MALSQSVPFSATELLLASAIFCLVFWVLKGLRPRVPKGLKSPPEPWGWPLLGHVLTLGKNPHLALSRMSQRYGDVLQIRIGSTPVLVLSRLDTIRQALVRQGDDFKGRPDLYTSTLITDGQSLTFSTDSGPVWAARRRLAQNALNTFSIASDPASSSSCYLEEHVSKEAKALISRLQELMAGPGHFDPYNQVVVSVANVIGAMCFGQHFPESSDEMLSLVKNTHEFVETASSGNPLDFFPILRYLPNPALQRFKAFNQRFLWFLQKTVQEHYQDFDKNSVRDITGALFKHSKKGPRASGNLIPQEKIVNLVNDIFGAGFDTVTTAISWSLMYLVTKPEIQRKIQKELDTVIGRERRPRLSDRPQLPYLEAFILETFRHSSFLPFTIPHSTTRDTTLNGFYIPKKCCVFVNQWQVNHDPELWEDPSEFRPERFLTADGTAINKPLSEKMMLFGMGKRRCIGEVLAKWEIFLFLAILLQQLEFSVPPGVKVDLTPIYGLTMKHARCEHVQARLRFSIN

Regarding `Cn1c(=O)c(-c2ccc(Cl)cc2)nc2cnc(OCc3ccccc3)nc21`, the Potency in [1] was greater than 11.4 µM; in experiment [3], 0.794 µM (active); in [6], greater than 9.22 µM; in experiment [7], greater than 46 µM. Further, the activity change, negative = inhibition is -12.6% in [2] and -7.07% in experiment [4]. The activity, negative = inhibition in experiment [5] is -4.02%. In addition, the Potency result in [8], in experiment [9], in experiment [10] and in experiment [11] was “inactive” throughout. The result in [12] was inactive.
Take `COc1ccccc1-c1nc(N2CCOCC2)c2ccccc2n1`: the Potency in [1] is greater than 11.4 µM; in experiment [3] it was 0.501 µM (active); in experiment [6], greater than 46 µM; in experiment [7] it was greater than 46 µM; in [10] it was 20 µM (active). Besides, the activity change, negative = inhibition in experiment [2] is -9.32%; in experiment [4] it was 10.4%. Besides, the activity, negative = inhibition in experiment [5] was 14.3%. Besides, the Potency result in [8], in experiment [13], in [14] and in experiment [11] was “inactive” each time. Moreover, the result in experiment [12] was inactive.
Regarding `c1cncc(-c2nc(-n3ccnc3)c3ccccc3n2)c1`, the Potency in [1] is greater than 11.4 µM; in [6] it was greater than 46 µM; in experiment [7], greater than 46 µM; in experiment [10] it was 11.2 µM (active); in experiment [14] it was 12.6 µM (active). The activity change, negative = inhibition in [2] was 14.5%; in [4], 8.3%. In [5], the activity, negative = inhibition was -3.82%. Besides, the Potency result in [8], in experiment [9] and in experiment [11] was “inactive” in each case. Moreover, in experiment [12], the outcome was inactive.
Turning to `COCCNc1nc(-c2ccoc2)nc2ccccc12`, the Potency was greater than 11.4 µM in experiment [1], greater than 46 µM in experiment [6] and greater than 46 µM in experiment [7]. Moreover, the values for the activity change, negative = inhibition in experiment [2] and in [4] were 1.3% and -13.7%, respectively. For the same compound, the activity, negative = inhibition in [5] was 8.88%. The Potency result in [8], in experiment [13], in experiment [10], in [14] and in experiment [11] was “inactive” in each case. Further, in experiment [12], the result was inactive.
For `COc1ccc(CNc2nc(-c3c(C)noc3C)nc3ccccc23)c(OC)c1`, the Potency was greater than 2.29 µM in experiment [1]; 0.794 µM (active) in experiment [3]; greater than 46 µM in experiment [6]; greater than 46 µM in [7]; 2.51 µM (active) in experiment [15]; 3.16 µM (active) in experiment [16]. The activity change, negative = inhibition in experiment [2] is 5.92%. Also, the Potency entry in [8], in experiment [13], in [10] and in experiment [14] was “inactive” in each case. In addition, the outcome in experiment [12] was inactive.
As to `COc1ccc2[nH]cc(CCNc3nc(-c4ccc(N(C)C)cc4)nc4ccccc34)c2c1`, the Potency was 0.554 µM (active) in experiment [1]; 1.26 µM (active) in [3]; greater than 46 µM in experiment [6]; greater than 46 µM in experiment [7]; 0.398 µM (active) in experiment [17]; 2.51 µM (active) in experiment [15]. Further, the Potency in experiment [18] was 7.94 µM (active); in experiment [16] it was 7.94 µM (active); in experiment [10] it was 28.2 µM (active). Further, the Potency entry in experiment [13], in experiment [14] and in [11] was “inactive” throughout. In addition, the result in experiment [12] was inactive.
Consider `Cc1cnc(CNc2ncncc2-c2cccc(NS(C)(=O)=O)c2)cn1`, for which the Potency is greater than 11.4 µM in experiment [1], greater than 46 µM in experiment [6], greater than 46 µM in experiment [7] and 3.16 µM (active) in [15]. The activity change, negative = inhibition in experiment [2] is 3.85%; in experiment [4], -0.565%. In [5], the activity, negative = inhibition was 13.1%. Also, the Potency entry in experiment [8], in experiment [9], in [13], in experiment [10], in experiment [14] and in experiment [11] was “inactive” in each case. For the same compound, in experiment [12], the result was inactive.

Source of the values: PubChem BioAssay (NCATS).
